Shown is part of a subset that was picked to be rich in hits.
CD40 NFkB inh – CD40 pathway inhibition in BL2 cells. inhibition, % at 10 µM. 83,000 compounds, 0.94% hits. BL2 NF-kB luciferase reporter, CD40L-induced, 4 h;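 active = mean inhibition of at least 50% with a set share of replicates also reaching that level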;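 also: 0% = neutral control wells and 100% = IKK inhibitor VII at 50 µM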
* = called active by the depositor; [ ] = dose if it differs, or a comment.

SMILES	CD40 NFkB inh
C(=Cc1cnc2ccccc2n1)c1ccc2c(c1)OCO2	97.5*
N#C[C@@H]1[C@@H](c2ccccc2-c2ccccc2F)[C@@H](CO)N1C(=O)C1CCOCC1	9.4[25 µM]
CN1C(=O)c2cc(NC(=O)Cc3cccs3)ccc2OC[C@H]2O[C@@H](CC(=O)NCC3CCCCC3)CC[C@H]21	27.8[25 µM]
CNC[C@@H]1Oc2c(NS(=O)(=O)c3ccc(OC)cc3)cccc2C(=O)N([C@@H](C)CO)C[C@H]1C	-5.0
CO[C@@H]1CN(C)C(=O)c2ccc(NC(C)=O)cc2OC[C@H](C)N(Cc2cc(F)ccc2F)C[C@@H]1C	5.7
O=C(C[C@H]1CC[C@@H](NC(=O)Nc2ccc(C(F)(F)F)cc2)[C@@H](CO)O1)NCc1cccc(F)c1	-4.3[25 µM]
CC(C)NC(=O)N(C)C[C@@H]1Oc2c(N)cccc2C(=O)N(C)C[C@H]1C	3.0
Cc1ccc(-c2nc3ccccc3s2)cc1S(=O)(=O)N1CCOCC1	-4.0
O=C(Nc1ccc(F)cc1)N1CC(=O)N2[C@H](CO)[C@@H](c3ccc(-c4cccc(F)c4)cc3)[C@H]2C1	33.5[25 µM]
O=C(CCC(=O)CCN1CCCCC1)CCN1CCCCC1	77.4*
O=C(Nc1cccc(-c2cn3ccccc3n2)c1)c1cnccn1	-24.6
CCCC(=O)Nc1nc2ccc(OC)cc2s1	-59.2
CCOC(=O)CC(S(=O)(=O)c1ccccc1)S(=O)(=O)c1ccccc1	97.4*
Cc1cccc(S(=O)(=O)N2CC[C@H]3[C@H](CO)Nc4ccc(C#Cc5ccc(F)cc5)cc4[C@H]32)c1	13.8[25 µM]
C[C@@H]1CCCCO[C@H](CN(C)Cc2ccncc2)[C@H](C)CN([C@@H](C)CO)C(=O)c2cc(NC(=O)Cc3ccccc3)ccc2O1	-13.1[25 µM]
COc1ccccc1NC(=O)N1C[C@@H]2[C@H](c3ccccc31)[C@H](CO)N2Cc1ccccc1F	-6.4[25 µM]
COc1ccc(S(=O)(=O)Nc2ccc3c(c2)C(=O)N([C@H](C)CO)C[C@@H](C)[C@@H](CN(C)Cc2ccc(C(F)(F)F)cc2)OCCCC[C@H](C)O3)cc1	57.9*[25 µM]
CN(C)C(=O)c1cccc(-c2ccccc2[C@H]2[C@@H](CO)N(C(=O)C3CCCC3)[C@H]2C#N)c1	8.5
C[C@@H]1CC=CCCNC(=O)[C@@H](Cc2ccccc2)N(C)C(=O)c2ccccc2O1 (mixture of isomers)	4.4[25 µM]
O=C1[C@H](Cc2ccc(C(F)(F)F)cc2)CCn2cc(nn2)COC[C@@H]2CCCCN2C(=O)[C@H](Cc2ccc(C(F)(F)F)cc2)CCn2cc(nn2)COC[C@@H]2CCCCN12	8.9
CC(=O)Nc1ccc(C=CC=Cc2cccc([N+](=O)[O-])c2)cc1	-21.8
COc1ccc2[nH]c(=O)c(CN(Cc3cccs3)S(=O)(=O)c3cccc4nsnc34)cc2c1	55.4*
COc1ccc(-c2ccc3n(c2=O)C[C@@H]2[C@@H](CO)[C@H](C(=O)N(C)C)N(CC4CCOCC4)[C@H]32)cc1	13.1[25 µM]
O=C1c2ccccc2-c2c1cccc2C(=O)N1CCOCC1	11.4
CC(C)(C)OC(=O)CC(S(=O)(=O)c1ccccc1)S(=O)(=O)c1ccccc1	66.8*
SMILES	CD40 NFkB inh
C[C@H]1CN(C)C(=O)c2cc(N(C)C)ccc2O[C@H]1CN(C)S(C)(=O)=O	-5.7
COc1ccc(-c2nc(NC(=O)c3ccco3)sc2C)cc1	50.6*
CCOC(=O)c1c(-c2ccc(C)o2)csc1NC(=O)CN1CCC(C(N)=O)CC1	-5.6
O=C(Nc1ccc(-n2cnnn2)cc1)c1cn2ccccc2n1	-55.0
NC(c1csc(NC(=O)Nc2cccc(Cl)c2)n1)c1ccccc1Cl (stereo unspecified)	59.0*
O=C1c2ccccc2-c2c1c1ccccc1c(=O)n2CCO	-181.9
C/C=C/c1ccc([C@@H]2[C@@H](CO)N(Cc3cccc(F)c3)C23CN(C(C)=O)C3)cc1	8.4[25 µM]
O=C(C1CCCC1)N1C[C@H]2[C@@H](c3ccccc31)[C@@H](CO)N2C(=O)c1ccccc1F	3.2
COc1ccc(CN(C)C[C@H]2OCCCC[C@H](C)Oc3ccc(NS(=O)(=O)c4ccc(Cl)cc4)cc3C(=O)N([C@H](C)CO)C[C@H]2C)cc1	62.5*
O=C(c1cccc(F)c1)N1CCCCN2[C@H](C1)[C@H](c1ccc(C#CC3(O)CCCC3)cc1)[C@@H]2CO	12.4[25 µM]
O=C(C1CCCC1)N1CC(=O)N2[C@H](CO)[C@@H](c3ccc(C#Cc4cccc(F)c4)cc3)[C@H]2C1	7.4
O=C(Nc1ccccc1)N1CC(=O)N2[C@H](CO)[C@H](c3ccc(C#CC4CCCCC4)cc3)[C@H]2C1	9.3[25 µM]
COC(=O)C[C@H]1C[C@H]2c3cc(NC(=O)c4ccc5c(c4)OCO5)ccc3O[C@H]2[C@H](CO)O1	-9.3[25 µM]
O=C(C[C@H]1C[C@@H]2c3cc(NC(=O)NC4CCCC4)ccc3O[C@@H]2[C@H](CO)O1)NCc1cccnc1	-0.3
C[C@H](CO)N1C[C@H](C)[C@H](CN(C)Cc2ccc(O)cc2)OCc2cn(nn2)CCCC1=O	-5.6
Nc1ccc(Sc2nnnn2-c2ccccc2)c(Cl)c1	3.7
O=C(C1CCOCC1)N1CC(=O)N2[C@H](CO)[C@@H](c3ccc(C#CCc4ccccc4)cc3)[C@@H]2C1	12.0[25 µM]
CN(C)C(=S)N=c1ssc(=S)n1Cc1ccccc1	44.3*
CCC(=O)N1CC2(C1)[C@H](c1ccccc1)[C@H](CO)N2CC1CC1	-2.4[25 µM]
C[C@@H]1CN([C@@H](C)CO)C(=O)c2cc(NC(=O)Nc3ccc(C(F)(F)F)cc3)ccc2O[C@@H](C)CCCCO[C@H]1CN(C)CC1CCCCC1	5.0[25 µM]
Oc1ccc(/C(Cc2ccc3ccccc3n2)=N\Nc2ccccc2)c(O)c1	-39.4
CC(=O)NC12CC3CC(C1)CC(C(=O)OCC(=O)c1ccc4c(c1)OCCO4)(C3)C2	59.3*
C[C@@H]1CN([C@H](C)CO)C(=O)c2cc(NC(=O)Nc3ccc(C(F)(F)F)cc3)ccc2O[C@@H](C)CCCCO[C@@H]1CN(C)CC1CCCCC1	42.8[25 µM]
CCN(CC)c1ccc(C(=O)O)cc1	-1.7
N#Cc1cccc(-c2ccc(C3[C@H]4CNC[C@@H]3N4C(=O)Nc3ccccc3F)cc2)c1 (stereo partly specified)	-54.0
